Among the data in PubChem BioAssay (NCATS) are activation, Potency and activity change, negative = inhibition values, retold here.

“And” between values parts separate entries of the source, which are not always exact repeats. Equal entries are not always repeated. Results filed as inconclusive are left out. Values without a mark were called inactive. The source made the active and inactive calls. The call rests on the fitted dose curve; in most records, active means well fitted curve in the direction sought with a large enough effect; inconclusive means small, poorly fitted or top-dose-only effect, or another doubt; inactive means no such curve, though single readings can be large; an effect the other way counts as inactive or inconclusive.

Assay [1] deals with Cellular tumor antigen p53 (Homo sapiens) (UniProt P04637). The experiment in a line: Primary qHTS for small molecule compounds that upregulate eGFP-tagged delta133p53alpha (in N-terminal) cells. (AID 2060322). Further: nearly all actives have a fitted effect of over 75% in size. Further: potency means the concentration at half of the fitted maximal effect.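 On activation: series mostly up to about 56 µM; 0% = DMSO vehicle and 100% = reference activator.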 To be noted: NCI-H358 eGFP-delta133p53alpha fluorescence, 24 h; activation: active compounds read high. In a few lines:
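NCI-H358 cells pre-induced 24 h with 10 ng/ml doxycycline to express N-terminal eGFP-delta133p53alpha, then dosed 24 h at 37C without doxycycline; fixed, Hoechst-stained, GFP intensity by laser scanning cytometry, normalized to DMSO (0%) and 57.5 uM 5-azacytidine (100%).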

In assay [2] the target is Aldehyde dehydrogenase, mitochondrial (Homo sapiens) (UniProt P05091). The experiment in a line: qHTS for Inhibitors of the Aldehyde Dehydrogenase Family (ALDH2) Primary screen (AID 2061308).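 Further: plate controls were vehicle for no effect and reference inhibitor for full effect; nearly all actives have a fitted effect of over 55% in size.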
Assay [3] addresses Retinaldehyde dehydrogenase 3 (Homo sapiens) (UniProt P47895). The experiment in a line: qHTS for Inhibitors of the Aldehyde Dehydrogenase Family (ALDH1A3) Primary screen (AID 2061315).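 Further: plate controls were DMSO vehicle for no effect and reference inhibitor for full effect.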 For orientation: In qHTS, concentration-response curves come from the screen itself.

Cellular tumor antigen p53 (Homo sapiens), sequence (P04637 whole entry, looked up): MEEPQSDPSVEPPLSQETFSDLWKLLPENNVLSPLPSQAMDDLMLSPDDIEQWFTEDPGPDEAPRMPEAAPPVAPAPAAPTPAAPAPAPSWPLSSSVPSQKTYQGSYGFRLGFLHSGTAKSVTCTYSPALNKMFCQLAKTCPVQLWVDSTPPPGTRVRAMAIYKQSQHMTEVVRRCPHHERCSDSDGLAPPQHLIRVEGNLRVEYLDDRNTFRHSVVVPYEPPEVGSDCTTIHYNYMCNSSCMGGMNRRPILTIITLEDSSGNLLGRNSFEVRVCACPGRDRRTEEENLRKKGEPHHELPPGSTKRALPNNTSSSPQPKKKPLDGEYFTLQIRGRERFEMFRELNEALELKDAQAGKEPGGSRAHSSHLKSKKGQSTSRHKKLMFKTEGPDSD

Take `CC(=O)O[C@H]1[C@H](Oc2ccccc2COC(=O)C2(O)C=CCCC2=O)O[C@H](CO)[C@@H](O)[C@@H]1O` (some centres undefined): in assay [1], the activation is -9.92%. For the same compound, the Potency result in assay [2] and in assay [3] was “inactive” each time.
Regarding `CC1(C)CC2C3=CCC4C5(C)CCC(OC6OC(C(=O)O)C(O)C(O)C6OC6OC(CO)C(O)C(O)C6OC6OC(CO)C(O)C(O)C6O)C(C)(CO)C5CCC4(C)C3(C)CCC2(C)C(OC2OCC(O)C(OC3OC(CO)C(O)C(O)C3O)C2O)C1O` (centres undefined), in assay [1], the activation was -18.3%. For the same compound, the activity change, negative = inhibition in assay [2] is 5.84% [at 11.2 µM]; in assay [3], -21.1% [at 11.2 µM].
`CC(=O)OC1[C@H]2[C@@H](C[C@@H](C)[C@@H]3C=CC(=O)[C@@]13C)OC(=O)[C@@H]2C` (some centres undefined): the Potency in assay [1] was 21.3 µM (active). For the same compound, the Potency entry in assay [2] and in assay [3] was “inactive” in each case.
Turning to `CC1NC(=O)C(Cc2c[nH]c3ccccc23)NC1=O` (centres undefined), the activation in assay [1] was -13.7%. For the same compound, the Potency result in assay [2] and in assay [3] was “inactive” in each case.
Take `CC(=O)C1=C(C)N(c2cccc(C(F)(F)F)c2)C(=O)N[C@H]1c1ccc(C#N)nc1`: the activation in assay [1] is -3.67%. For the same compound, the Potency entry in assay [2] and in assay [3] was “inactive” each time.
Regarding `O=C1Nc2ccccc2C(O)(c2ccccc2)C1O` (centres undefined), in assay [1], the activation is 0.763%. Besides, the Potency entry in assay [2] and in assay [3] was “inactive” each time.
With `Cc1sc(C)c(C(=O)NC2(c3ccc(C(=O)O)cc3)CC2)c1Cc1ccc(C(F)(F)F)cc1`, in assay [1], the activation is -4.77%. Further, the Potency result in assay [2] and in assay [3] was “inactive” each time.
As for `COc1ccnc2[nH]cc(C(=O)C(=O)N3CCN(C(=O)c4ccccc4)CC3C)c12` (centres undefined), the activation in assay [1] was -3%. The Potency result in assay [2] and in assay [3] was “inactive” each time.
On to `Nc1ccc(S(=O)(=O)Nc2nccs2)cc1`, for which, in assay [1], the activation was 18.4% and 0.333%. In addition, the Potency entry in assay [2] and in assay [3] was “inactive” throughout.
As for `C=C1C(O[C@@H]2O[C@H](CO)[C@@H](O)[C@H](O)[C@@H]2O)CC2C(C)(C)C(O)CCC2(C)C1CC/C(C)=C\CO` (some centres undefined), the activation in assay [1] is 6.11%. In addition, the Potency entry in assay [2] and in assay [3] was “inactive” throughout.
In the case of `C[C@@H]1O[C@@H](O[C@H]2[C@@H]3C=CO[C@@H](O[C@@H]4O[C@H](CO)[C@@H](O)[C@H](O)[C@H]4O)[C@@H]3[C@@]3(CO)O[C@@H]23)[C@H](OC(=O)/C=C/c2ccccc2)[C@H](O)[C@H]1O`, the activation in assay [1] was 4.46%. For the same compound, the Potency entry in assay [2] and in assay [3] was “inactive” throughout.
Take `CC(C)c1ccc(CO)cc1O[C@@H]1O[C@H](CO)[C@@H](O)[C@H](O)[C@H]1O`: in assay [1], the activation is -11.5%. In addition, the Potency result in assay [2] and in assay [3] was “inactive” in each case.
Take `CCC(C)C(=O)OC12C(OC(C)=O)C(C)C3(O)C(C=C(CO)CC4(O)C(=O)C(C)=CC43)C1C2(C)C` (centres undefined): the activation in assay [1] was -19.1%. In addition, the Potency result in assay [2] and in assay [3] was “inactive” throughout.
Turning to `CC1CCC2(C(=O)O)CCC3(C)C(=CCC4C5(C)CCC(OC(=O)/C=C/c6ccccc6)C(C)(C)C5CCC43C)C2C1C` (centres undefined), the activation in assay [1] is -8.4%. In addition, the Potency entry in assay [2] and in assay [3] was “inactive” throughout.
In the case of `C=C1CC[C@@H]2[C@@](C)(CO[C@@H]3O[C@H](CO)C(O)[C@H](O)C3O)[C@H](O)CC[C@@]2(C)[C@@H]1CC/C(C)=C/CO` (some centres undefined), the activation in assay [1] is -5.36%. Further, the Potency entry in assay [2] and in assay [3] was “inactive” each time.
With `O=C1CC[C@H](C(=O)N2CCCCC2)N1`, the activation in assay [1] is -6.33%. For the same compound, the Potency result in assay [2] and in assay [3] was “inactive” in each case.
As to `COc1c2ccoc2nc2c(OC)c(O[C@@H]3O[C@@H](C)[C@H](O)[C@@H](O[C@@H]4O[C@H](CO)[C@@H](O)[C@H](O)[C@H]4O)[C@H]3OC(C)=O)ccc12`, the activation in assay [1] is 27.7%. Moreover, the Potency result in assay [2] and in assay [3] was “inactive” in each case.
Consider `C=C1CCC2(OC1)OC1CC3C4CC=C5CC(O)CC(O[C@@H]6OC[C@H](OC(=O)C(O)C(C)CC)[C@H](O)[C@H]6O[C@@H]6O[C@@H](C)[C@H](O)[C@@H](O)[C@H]6O)C5(C)C4CCC3(C)C1C2C` (some centres undefined), for which the activation in assay [1] was 11.6%. Further, the Potency result in assay [2] and in assay [3] was “inactive” each time.
With `COc1cc(C(=O)OC[C@H]2O[C@H](O[C@@]3(CO)O[C@@H](CO)[C@H](O)[C@H]3O)[C@H](O)[C@@H](O)[C@@H]2O)ccc1O`, the activation in assay [1] is -1.53%. The Potency result in assay [2] and in assay [3] was “inactive” throughout.
As to `C[C@@H]1O[C@@H](O[C@H]2[C@H](OC(=O)C34CCC5(C)C(=CCC6C7(C)CC(O)C(O[C@@H]8O[C@H](C(=O)O)[C@@H](O)[C@H](O)[C@H]8O)C(C)(C(=O)O)C7CCC65C)C3CC(C)(C)CC4O)O[C@H](C)[C@@H](O)[C@@H]2O)[C@H](O)[C@@H](O[C@@H]2OC[C@](O)(CO)[C@H]2O[C@@H]2O[C@H](CO)[C@@H](O)[C@H](O)[C@H]2O)[C@H]1O` (some centres undefined), in assay [1], the activation is 8.4%. Also, the figures for the activity change, negative = inhibition in assay [2] and in assay [3] were 0.837% [at 11.2 µM] and 5.31% [at 11.2 µM], respectively.
With `CC(=O)OC1CC(=O)C2(C)C3CC4=C(OC(C)CC4=O)OC3(C)CCC2C1(C)C` (centres undefined), the activation in assay [1] is -6.11%. The Potency entry in assay [2] and in assay [3] was “inactive” throughout.
Regarding `CCN(Cc1cccnc1)C(=O)CN(c1ccc(OC)nc1)S(=O)(=O)c1ccccc1C`, the activation in assay [1] is -3%. Also, the Potency result in assay [2] and in assay [3] was “inactive” each time.
Regarding `C[C@H]1CC[C@@]2(OC1)O[C@H]1CC3C4CC[C@H]5C[C@@H](O)CC[C@]5(C)C4CC(=O)[C@]3(C)[C@H]1[C@@H]2C` (some centres undefined), in assay [1], the activation is 25.9%. Moreover, the Potency result in assay [2] and in assay [3] was “inactive” each time.
